Assay results published in PubChem BioAssay.
Where “and” joins values, the source holds several entries; their conditions need not be identical. Equal values may be shown once. Records with an inconclusive call do not appear. Calls of active or inactive are those of the source.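 Rule for the calls, unless noted: active = normalized viability below 100% at a tested concentration; inactive = the rest.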

Assays:
[1] = viability loss in pontine glioma line – cell-based, SU-DIPG-XVII, MIPE5.0, CellTiter-Glo, qHTS, dose response (AID 1347060; cut-off not given, nearly all actives have AC50 up to about 26 µM;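 for AC50: cells exposed to compound for 48 hours before viability readout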); conditions: CellTiter-Glo ATP luminescence
[2] = viability loss in pontine glioma line – cell-based, JHH-DIPG-1, MIPE4.0, CellTiter-Glo, qHTS, dose response (AID 1347062; cut-off not given, nearly all actives have AC50 up to about 27 µM;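 for AC50: cells exposed to compound for two days before readout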); conditions: JHH-DIPG-1 viability, CellTiter-Glo ATP luminescence
[3] = viability loss in pontine glioma line – cell-based, SU-DIPG-IV, MIPE4.0, CellTiter-Glo, qHTS, dose response (AID 1347063; cut-off not given, nearly all actives have AC50 up to about 30 µM;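 note: compound exposure lasted 48 hours before the viability readout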); conditions: CellTiter-Glo ATP luminescence
[4] = viability loss in pontine glioma line – cell-based, SU-DIPG-XIII, MIPE5.0, CellTiter-Glo, qHTS, dose response (AID 1347064; cut-off not given, nearly all actives have AC50 up to about 23 µM;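 for AC50: cells exposed to compound for 48 hours before the viability read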); conditions: CellTiter-Glo ATP luminescence
[5] = viability loss in pontine glioma line – cell-based, SU-DIPG-XXV, MIPE5.0, CellTiter-Glo, qHTS, dose response (AID 1347065; cut-off not given, nearly all actives have AC50 up to about 26 µM;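 note: cells exposed to compound for 48 hours before ATP readout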); conditions: CellTiter-Glo ATP luminescence
[6] = JHH-DIPG-1 glioma cell viability, MIPE5.0 library, CellTiter-Glo luminescence, qHTS (AID 1347067; cut-off not given, nearly all actives have AC50 up to about 26 µM;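 note: cells exposed to compound for 48 hours before readout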); conditions: JHH-DIPG-1 glioma viability, CellTiter-Glo ATP luminescence
[7] = growth inhibition of DIPG cells – cell-based, MIPE5.0 library, qHTS (AID 1347068; cut-off not given, nearly all actives have IC50 up to about 30 µM;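 for IC50: cells exposed to compound for 48 hours before viability readout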); conditions: SU-DIPG-XXV viability
[8] = drug combination growth inhibition, ovarian cancer – cell-based, oncology-focused library, rucaparib conditional, profiling panel (AID 1508598); conditions: patient-derived ovarian cancer cells, CellTiter-Glo viability, 144 h, stronger effect = lower value
[9] = growth inhibition of DIPG cells – cell-based, MIPE4.0 library, CellTiter-Glo luminescence, qHTS (AID 1347066; cut-off not given, nearly all actives have AC50 up to about 30 µM;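 note: cells exposed to compound for 48 hours before readout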); conditions: SU-DIPG-VI viability, CellTiter-Glo ATP luminescence
[10] = compounds altering HSF1 focus formation in cells – imaging, Selleck Cancer Library (AID 1347162; in the data active = plate-normalised HSF1 focus index below about 0.46); conditions: human cells, HSF1 nuclear foci imaging, at 10 µM; SSMD: measured here: HSF1 foci SSMD mean; cell count: measured here: cell number; plate-normalised HSF1 focus index: stronger effect = lower value
[11] = viability loss with induced miR-34 in A549 – imaging, A549 dox-inducible miR-34, nuclei and caspase counts, primary screen (AID 1347080;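 active = compounds whose cell count with miR-34 switched on is under 0.7 times the count with it off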); conditions: A549 miR-34 inducible, Hoechst nuclei count, 48 h
[12] = MELAS cybrid and Rieske KO viability enhancers – cell-based, MELAS cybrids, Rieske KO mouse fibroblasts, CellTiter-Glo, primary screen (AID 1508586;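 active = mean z-score across replicates of 1.96 or higher in either the MELAS or the Rieske mutant cell line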;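 note: z relative to plate mean and SD of compound and empty wells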); conditions: low glucose
[13] = stronger effect = lower value, cell number ratio, induced over uninduced
[14] = measured here: relative caspase fold change +Dox/-Dox
[15] = measured here: total cells with miR-34 induction, stronger effect = lower value
[16] = measured here: total cells without miR-34 induction
[17] = MELAS cybrid survival, CellTiter-Glo 48 h, stronger effect = higher value
[18] = Rieske KO mouse fibroblast survival, CellTiter-Glo 72 h

COc1cc(OC)c(/C=C/S(=O)(=O)Cc2ccc(OC)c(NCC(=O)O)c2)c(OC)c1
inactive: viability ([8]; at 0.000305 µM, OCI-C5x cells, with rucaparib 10 µM, 100% = cells with rucaparib alone) 110% | viability ([8]; at 0.000305 µM, OCI-C5x cells, without rucaparib) 120% | viability ([8]; at 0.000305 µM, OCI-P5x cells, with rucaparib 20 µM, 100% = cells with rucaparib alone) 106% | viability ([8]; at 0.00122 µM, OCI-C5x cells, with rucaparib 10 µM, 100% = cells with rucaparib alone) 114% | viability ([8]; at 0.00122 µM, OCI-C5x cells, without rucaparib) 111% | viability ([8]; at 0.00122 µM, OCI-P5x cells, with rucaparib 20 µM, 100% = cells with rucaparib alone) 102% | viability ([8]; at 0.00122 µM, OCI-P5x cells, without rucaparib) 104% | viability ([8]; at 0.00488 µM, OCI-C5x cells, with rucaparib 10 µM, 100% = cells with rucaparib alone) 107% | viability ([8]; at 0.00488 µM, OCI-C5x cells, without rucaparib) 115% | viability ([8]; at 0.00488 µM, OCI-P5x cells, with rucaparib 20 µM, 100% = cells with rucaparib alone) 103% | viability ([8]; at 0.00488 µM, OCI-P5x cells, without rucaparib) 101%
active: AC50 [1] 0.0934 µM | AC50 [2] 0.935 µM | AC50 [3] 0.0264 µM | AC50 [4] 0.295 µM | AC50 [5] 0.118 µM | AC50 [6] 0.118 µM | IC50 [7] 0.0661 µM | viability ([8]; at 0.000305 µM, OCI-P5x cells, without rucaparib) 75.1% | viability ([8]; at 0.0195 µM, OCI-C5x cells, with rucaparib 10 µM, 100% = cells with rucaparib alone) 91.1% | viability ([8]; at 0.0195 µM, OCI-C5x cells, without rucaparib) 88% | viability ([8]; at 0.0195 µM, OCI-P5x cells, with rucaparib 20 µM, 100% = cells with rucaparib alone) 94.8% | viability ([8]; at 0.0195 µM, OCI-P5x cells, without rucaparib) 61.6% | viability ([8]; at 0.0781 µM, OCI-C5x cells, with rucaparib 10 µM, 100% = cells with rucaparib alone) 53.4% | viability ([8]; at 0.0781 µM, OCI-C5x cells, without rucaparib) 45% | viability ([8]; at 0.0781 µM, OCI-P5x cells, with rucaparib 20 µM, 100% = cells with rucaparib alone) 73.5% | viability ([8]; at 0.0781 µM, OCI-P5x cells, without rucaparib) 23.1% | viability ([8]; at 0.313 µM, OCI-C5x cells, with rucaparib 10 µM, 100% = cells with rucaparib alone) 50.7% | viability ([8]; at 0.313 µM, OCI-C5x cells, without rucaparib) 35.9% | viability ([8]; at 0.313 µM, OCI-P5x cells, with rucaparib 20 µM, 100% = cells with rucaparib alone) 56.6% | viability ([8]; at 0.313 µM, OCI-P5x cells, without rucaparib) 20.6% | viability ([8]; at 1.25 µM, OCI-C5x cells, with rucaparib 10 µM, 100% = cells with rucaparib alone) 37.8% | viability ([8]; at 1.25 µM, OCI-C5x cells, without rucaparib) 32.9% | viability ([8]; at 1.25 µM, OCI-P5x cells, with rucaparib 20 µM, 100% = cells with rucaparib alone) 54.9% | viability ([8]; at 1.25 µM, OCI-P5x cells, without rucaparib) 14.5% | viability ([8]; at 5 µM, OCI-C5x cells, with rucaparib 10 µM, 100% = cells with rucaparib alone) 36.1% | viability ([8]; at 5 µM, OCI-C5x cells, without rucaparib) 29% | viability ([8]; at 5 µM, OCI-P5x cells, with rucaparib 20 µM, 100% = cells with rucaparib alone) 52% | viability ([8]; at 5 µM, OCI-P5x cells, without rucaparib) 12.1%

Cc1c(CCOc2ccc(C(=O)O)cc2)c2cc(Cl)ccc2n1C(c1ccccc1)c1ccccc1
6680: cell count [10]
inactive: outcome [1] | outcome [2] | outcome [3] | outcome [4] | outcome [5] | outcome [9] | outcome [6] | outcome [7] | plate-normalised HSF1 focus index [10] 1.14
2.36: SSMD [10]

OCc1ccc(-c2ccc(-c3ccc(CO)s3)o2)s1
active: AC50 [1] 14.8 µM | AC50 [2] 20.9 µM | AC50 [3] 18.7 µM | AC50 [4] 16.6 µM | AC50 [5] 23.5 µM | AC50 [6] 16.6 µM
0.768 and 1.19: fold change [11, 14]
3100 and 2800: cell count [11, 16]
0.342: z-score [12, 18]
inactive: fold change [11, 13] 0.99 and 0.88 | z-score [12, 17] -0.467
3070 and 2470: cell count [11, 15]

Nc1nc(N)c2nc(-c3cccc(O)c3)c(-c3cccc(O)c3)nc2n1
active: AC50 [2] 14.8 µM | AC50 [3] 6.62 µM
7850: cell count [11, 16]
0.762: fold change [11, 14]
inactive: outcome [1] | outcome [4] | outcome [5] | outcome [6] | outcome [7] | fold change [11, 13] 0.972 | z-score [12, 17] -0.482
7630: cell count [11, 15]
0.936: z-score [12, 18]
